Shown is part of a subset that was picked to be rich in the strongest signals.
Columns and labels:
Assay in all cases: glycan array binding signal (z-score within array); higher = stronger binding
Conditions in all cases: glycan notation: IUPAC condensed, linker removed
[1] = target: Fuc(a1-2)Gal(b1-3)GlcNAc(b1-2)Man(a1-3)[Fuc(a1-2)Gal(b1-3)GlcNAc(b1-2)Man(a1-6)]Man(b1-4)GlcNAc(b1-4)GlcNAc
Outline: (§1)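 Glycan array binding is given as a within-array Z-score, which can be read as non-binding when negative. The arrays, 3228 of them, came from the Consortium for Functional Glycomics database and were retained only where the protein sequence was available. Z-scores were averaged across arrays of the same protein sequence at different concentrations or buffers and across linkers.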

[2] = target: Fuc(a1-2)Gal(b1-4)[Fuc(a1-3)]GlcNAc(b1-3)[Neu5Ac(a2-6)Gal(b1-4)GlcNAc(b1-6)]Gal(b1-4)Glc
Outline: as §1

[3] = target: Fuc(a1-2)Gal6S(b1-4)Glc6S
Outline: as §1

[4] = target: Fuc(a1-2)[Gal(a1-3)]Gal(b1-3)GlcNAc(b1-2)Man(a1-3)[Fuc(a1-2)[Gal(a1-3)]Gal(b1-3)GlcNAc(b1-2)Man(a1-6)]Man(b1-4)GlcNAc(b1-4)GlcNAc
Outline: as §1

[5] = target: Fuc(a1-2)[GalNAc(a1-3)]Gal(b1-3)GlcNAc(b1-3)GalNAc
Outline: as §1

[6] = target: Fuc(a1-2)[GalNAc(a1-3)]Gal(b1-4)GlcNAc(b1-2)Man(a1-3)[Fuc(a1-2)[GalNAc(a1-3)]Gal(b1-4)GlcNAc(b1-2)Man(a1-6)]Man(b1-4)GlcNAc(b1-4)[Fuc(a1-6)]GlcNAc
Outline: as §1

Fuc(a1-4)GlcNAc = target: Fuc(a1-4)GlcNAc
Outline: as §1

[7] = target: Gal(a1-3)Gal(b1-3)GlcNAc(b1-2)Man(a1-3)[Gal(a1-3)Gal(b1-3)GlcNAc(b1-2)Man(a1-6)]Man(b1-4)GlcNAc(b1-4)GlcNAc
Outline: as §1

[8] = target: Gal(a1-3)[Gal(a1-4)]Gal(b1-4)GlcNAc
Outline: as §1

[9] = target: Gal(b1-3)GalNAc(a1-3)[Fuc(a1-2)]Gal(b1-4)Glc
Outline: as §1

[10] = target: Gal(b1-3)GalNAc(b1-4)[Neu5Ac(a2-3)]Gal(b1-4)Glc
Outline: as §1

[11] = target: Gal(b1-3)GlcNAc(b1-3)Gal(b1-4)[Fuc(a1-3)]GlcNAc(b1-6)[Gal(b1-3)GlcNAc(b1-3)]Gal(b1-4)Glc
Outline: as §1

[12] = target: Gal(b1-4)GalNAc(a1-3)[Fuc(a1-2)]Gal(b1-4)GlcNAc
Outline: as §1

[13] = target: Gal(b1-4)GlcNAc(b1-2)[Gal(b1-4)GlcNAc(b1-6)]Man(a1-6)[Gal(b1-4)GlcNAc(b1-2)Man(a1-3)]Man(b1-4)GlcNAc(b1-4)GlcNAc
Outline: as §1

[14] = target: Gal(b1-4)GlcNAc(b1-2)[Gal(b1-4)GlcNAc(b1-6)]Man(a1-6)[GlcNAc(b1-4)][Gal(b1-4)GlcNAc(b1-2)[Gal(b1-4)GlcNAc(b1-4)]Man(a1-3)]Man(b1-4)GlcNAc(b1-4)[Fuc(a1-6)]GlcNAc
Outline: as §1

[15] = target: Gal(b1-4)GlcNAc(b1-3)Gal(b1-3)GalNAc
Outline: as §1

[16] = target: Gal(b1-4)GlcNAc(b1-3)Gal(b1-4)GlcNAc(b1-3)Gal(b1-4)GlcNAc(b1-3)Gal(b1-4)GlcNAc(b1-2)[Gal(b1-4)GlcNAc(b1-3)Gal(b1-4)GlcNAc(b1-3)Gal(b1-4)GlcNAc(b1-3)Gal(b1-4)GlcNAc(b1-6)]Man(a1-6)[Gal(b1-4)GlcNAc(b1-3)Gal(b1-4)GlcNAc(b1-3)Gal(b1-4)GlcNAc(b1-3)Gal(b1-4)GlcNAc(b1-2)Man(a1-3)]Man(b1-4)GlcNAc(b1-4)[Fuc(a1-6)]GlcNAc
Outline: as §1

[17] = target: Gal(b1-4)GlcNAc(b1-3)Gal(b1-4)GlcNAc(b1-3)GalNAc
Outline: as §1

Gal3S(b1-4)Glc = target: Gal3S(b1-4)Glc
Outline: as §1

[18] = target: Gal3S(b1-4)[Fuc(a1-3)]Glc6S
Outline: as §1

Gal3S6S(b1-4)GlcNAc6S = target: Gal3S6S(b1-4)GlcNAc6S
Outline: as §1

Gal4S6S(b1-4)GlcNAc = target: Gal4S6S(b1-4)GlcNAc
Outline: as §1

Gal6P(b1-4)GlcNAc = target: Gal6P(b1-4)GlcNAc
Outline: as §1

Gal6S(b1-3)GlcNAc = target: Gal6S(b1-3)GlcNAc
Outline: as §1

[19] = target: GalNAc(b1-3)Gal(a1-4)Gal(b1-4)GlcNAc
Outline: as §1

GalNAc(b1-4)GlcNAc = target: GalNAc(b1-4)GlcNAc
Outline: as §1

[20] = target: GalNAc(b1-4)GlcNAc(b1-2)Man(a1-3)[GalNAc(b1-4)GlcNAc(b1-2)Man(a1-6)]Man(b1-4)GlcNAc(b1-4)GlcNAc
Outline: as §1

GalNAc3S(b1-4)GlcNAc = target: GalNAc3S(b1-4)GlcNAc
Outline: as §1

[21] = target: Glc(a1-6)Glc(a1-6)Glc(a1-6)Glc
Outline: as §1

[22] = target: GlcNAc(a1-4)Gal(b1-4)GlcNAc(b1-3)Gal(b1-4)Glc
Outline: as §1

[23] = target: GlcNAc(a1-4)Gal(b1-4)GlcNAc(b1-3)Gal(b1-4)[Fuc(a1-3)]GlcNAc(b1-3)Gal(b1-4)[Fuc(a1-3)]GlcNAc
Outline: as §1

[24] = target: GlcNAc(b1-2)Man(a1-3)[GlcNAc(b1-2)Man(a1-6)]Man(b1-4)GlcNAc(b1-4)[Fuc(a1-6)]GlcNAc
Outline: as §1

[25] = target: GlcNAc(b1-3)Gal(b1-4)GlcNAc(b1-2)Man(a1-3)[GlcNAc(b1-3)Gal(b1-4)GlcNAc(b1-2)Man(a1-6)]Man(b1-4)GlcNAc(b1-4)[Fuc(a1-6)]GlcNAc
Outline: as §1

[26] = target: GlcNAc(b1-3)Gal(b1-4)GlcNAc(b1-6)[Gal(b1-3)]GalNAc
Outline: as §1

GlcNAc(b1-6)GalNAc = target: GlcNAc(b1-6)GalNAc
Outline: as §1

[27] = target: Man(a1-2)Man(a1-3)[Man(a1-2)Man(a1-6)]Man
Outline: as §1

[28] = target: Man(a1-2)Man(a1-3)[Man(a1-2)Man(a1-6)]Man(a1-6)[Man(a1-2)Man(a1-2)Man(a1-3)]Man
Outline: as §1

[29] = target: Man(a1-2)Man(a1-6)[Man(a1-3)]Man(a1-6)[Man(a1-2)Man(a1-2)Man(a1-3)]Man
Outline: as §1

[30] = target: Man(a1-3)[Man(a1-6)]Man(a1-6)[Man(a1-3)]Man
Outline: as §1

Man(a1-6)Man = target: Man(a1-6)Man
Outline: as §1

[31] = target: Neu5Ac(a2-3)Gal(b1-3)GalNAc
Outline: as §1

[32] = target: Neu5Ac(a2-3)Gal(b1-4)GlcNAc
Outline: as §1

[33] = target: Neu5Ac(a2-3)Gal(b1-4)GlcNAc(b1-3)Gal(b1-3)GlcNAc
Outline: as §1

[34] = target: Neu5Ac(a2-3)Gal(b1-4)GlcNAc(b1-6)[Gal(b1-3)]GalNAc
Outline: as §1

[35] = target: Neu5Ac(a2-3)Gal(b1-4)[Fuc(a1-3)]GlcNAc(b1-3)GalNAc
Outline: as §1

Neu5Ac(a2-3)GalNAc = target: Neu5Ac(a2-3)GalNAc
Outline: as §1

[36] = target: Neu5Ac(a2-6)Gal(b1-4)GlcNAc(b1-2)Man(a1-3)[GlcNAc(b1-2)Man(a1-6)]Man(b1-4)GlcNAc(b1-4)GlcNAc
Outline: as §1

[37] = target: Neu5Ac(a2-8)Neu5Ac(a2-8)Neu5Ac(a2-3)[Gal(b1-3)GalNAc(b1-4)]Gal(b1-4)Glc
Outline: as §1

[38] = target: Neu5Gc(a2-8)Neu5Gc(a2-3)Gal(b1-4)GlcNAc
Outline: as §1

B1: GS13455A-bfa-343-25-343 (Bacteroides fragilis) (protein)
chain: KDEIQIVDQDTSWQMDNKYIEEDIREQLGIDPFTDLVYLGYYGNPYTQLEAINDLVNTTLVGKNELSFKVKVTKPYKEDIKVNLMKEDKLVTDFPEMAEGIPLFPSENCTFEGGVLKAGELETTVKLTLKDVEKLNNLSGYVMAIKLTMEGSHEHLAIARTRSSYFVKLNLSIRLDNIDSSNKKIEGKGFNKEISFKSDIRPDKLGSLNDGNFTANNWYTSNANNYLTIILPEKQSLKGFRLDTNTSPSGSYMLKSCRVMVETPDGNWVNHGVFDRKSMDGIAYISFKKPVECTKVRFENMMAFNGRFSVDVNEVTAFR
[1]
  glycan array binding signal (z-score): -0.69
[2]
  glycan array binding signal (z-score): -0.309
[3]
  glycan array binding signal (z-score): 0.254
[4]
  glycan array binding signal (z-score): -0.738
[5]
  glycan array binding signal (z-score): 2.29
[6]
  glycan array binding signal (z-score): 1.46
Fuc(a1-4)GlcNAc
  glycan array binding signal (z-score): 20.2
[7]
  glycan array binding signal (z-score): -0.044
[8]
  glycan array binding signal (z-score): 1.91
[9]
  glycan array binding signal (z-score): -0.504
[10]
  glycan array binding signal (z-score): -0.051
[11]
  glycan array binding signal (z-score): -0.016
[12]
  glycan array binding signal (z-score): -0.716
[13]
  glycan array binding signal (z-score): -0.11
[14]
  glycan array binding signal (z-score): -0.04
[15]
  glycan array binding signal (z-score): 0.107
[16]
  glycan array binding signal (z-score): 0.144
[17]
  glycan array binding signal (z-score): -0.065
Gal3S(b1-4)Glc
  glycan array binding signal (z-score): 1.7
[18]
  glycan array binding signal (z-score): 1.38
Gal3S6S(b1-4)GlcNAc6S
  glycan array binding signal (z-score): 1.68
Gal4S6S(b1-4)GlcNAc
  glycan array binding signal (z-score): 0.197
Gal6P(b1-4)GlcNAc
  glycan array binding signal (z-score): -0.523
Gal6S(b1-3)GlcNAc
  glycan array binding signal (z-score): -0.365
[19]
  glycan array binding signal (z-score): 1.43
GalNAc(b1-4)GlcNAc
  glycan array binding signal (z-score): -0.125
[20]
  glycan array binding signal (z-score): 1.75
GalNAc3S(b1-4)GlcNAc
  glycan array binding signal (z-score): -0.39
[21]
  glycan array binding signal (z-score): -0.604
[22]
  glycan array binding signal (z-score): 0.059
[23]
  glycan array binding signal (z-score): 1.64
[24]
  glycan array binding signal (z-score): -0.409
[25]
  glycan array binding signal (z-score): 0.601
[26]
  glycan array binding signal (z-score): -0.194
GlcNAc(b1-6)GalNAc
  glycan array binding signal (z-score): -0.656
[27]
  glycan array binding signal (z-score): -0.554
[28]
  glycan array binding signal (z-score): -0.701
[29]
  glycan array binding signal (z-score): 0.988
[30]
  glycan array binding signal (z-score): -0.129
Man(a1-6)Man
  glycan array binding signal (z-score): 0.205
[31]
  glycan array binding signal (z-score): 0.08
[32]
  glycan array binding signal (z-score): -0.152
[33]
  glycan array binding signal (z-score): 0.34
[34]
  glycan array binding signal (z-score): -0.414
[35]
  glycan array binding signal (z-score): 3.25
Neu5Ac(a2-3)GalNAc
  glycan array binding signal (z-score): -0.681
[36]
  glycan array binding signal (z-score): 0.878
[37]
  glycan array binding signal (z-score): -0.113
[38]
  glycan array binding signal (z-score): 0.527

From the supplement of paper PMC8728848
